Test results from PubChem BioAssay (NCI).
This is part of a sample that, as a whole, favours compounds with a hit. Of some 83,000 tested, about 20% had one in any assay.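 Results are percent growth after 48 hours of single-concentration exposure. 100 means growth as in untreated cells, lower positive values show inhibition; negative values down to -100 show cell death.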 Values without a mark were called inactive. Calls of active or inactive are those of the source. How the source made its calls: active means growth percent below 10; inactive means the rest.

Key:
Assay in all cases: NCI-60 one-dose screen, 48 h (100 = growth as untreated, 0 = no growth, -100 = all killed)
Conditions in all cases: 10 µM
[1] = system: NCI-H226 lung
[2] = system: HOP-62 NSCLC
[3] = system: NCI-H460 lung
[4] = system: HOP-92 NSCLC
[5] = system: NCI-H522 lung
[6] = system: A549/ATCC NSCLC
[7] = system: 786-0 renal
[8] = system: COLO 205 colon
[9] = system: DU-145 prostate
[10] = system: K-562 leukemia
[11] = system: MALME-3M melanoma
[12] = system: MDA-MB-231 breast
[13] = system: RXF 393 renal
[14] = system: SF-268 CNS
[15] = system: SF-295 CNS
[16] = system: SF-539 CNS
[17] = system: UACC-257 melanoma
[18] = system: M14 melanoma

Structure (SMILES) | growth [1] | growth [2] [%] | growth [3] | growth [4] | growth [5] | growth [6] [%] | growth [7] | growth [8] | growth [9] [%] | growth [10] | growth [11] [%] | growth [12] | growth [13] | growth [14] [%] | growth [15] | growth [16] | growth [17] | growth [18]
CCN(CC)CCOC(=O)c1cc(OCc2ccccc2)c(OCc2ccccc2)c(OCc2ccccc2)c1 | 73.6% | 62.4 | 12.4% | 40% | 45% | 42.5 | 52.1% | 62.1% | 64.6 | 0.819% (active) | 54 | 16% | 47% | 59.3 | 84.5% | 81.1% | 73.8% | 18.4%
CNC(=O)c1c(I)c(NC(C)=O)c(I)c(C(=O)O)c1I | 98.8% | – | 109% | 92.7% | – | 105 | 127% | 118% | 113 | – | 112 | 95.5% | 115% | 108 | 119% | 109% | 114% | –
COc1cc2cc(Oc3ccc(NC(=O)c4ccc(Cl)c(C(F)(F)F)c4)cc3)c(C)nc2cc1OC | 25.5% | 73.1 | 19.7% | – | 20.3% | 13.8 | 32.2% | 33.1% | 43 | 14.8% | 37.2 | 48.3% | 50.8% | 56.1 | 7.81% (active) | 57.3% | 36.8% | 18.4%
CCOC(=O)c1cc(C(=O)c2cc(OC)c(OC)c(OC)c2)n2c1ccc1c3cccnc3ccc12 | 82.3% | 61.9 | 82.2% | 55.5% | 22.8% | 64 | 78.5% | 36.6% | 89.3 | 12.9% | 79.3 | 69.5% | 66.8% | 69.9 | 63.4% | 55.5% | 73.4% | 31.6%
Cc1cn(-c2cccc(NC(=O)c3ccc(C)c(Nc4nccc(-c5cccnc5)n4)c3)c2)cn1 | -43% (active) | – | -13% (active) | -13% (active) | -17.7% (active) | 10.7 | -52.2% (active) | 11% | 13.3 | -22.5% (active) | 42 | -48.5% (active) | -49.5% (active) | 15.8 | – | -33.3% (active) | 29.1% | 22.6%
OC[C@H]1OC([S-])[C@H](O)[C@@H](O)[C@@H]1O.[Au+] (some centres undefined) | 103% | – | 110% | 75.6% | – | 95.7 | 87.3% | 114% | 111 | – | 137 | 70% | 93.2% | 88.2 | 113% | 84.3% | 90% | 81.6%
COc1ccc(-c2csc(NC(=O)c3ccc(Cc4n[nH]c(=O)c5cccnc45)cc3)n2)cc1 | 71.4% | 92 | 97.4% | – | 80.7% | 101 | 99.2% | 110% | 108 | 82.9% | 86.8 | 79.7% | 72.4% | 97.1 | 86.6% | 87.1% | 94.5% | 103%
Cc1c2cnccc2c(C)c2c1oc1ccccc12 | 69.4% | – | 28.4% | 113% | 69.6% | 43 | 84.9% | 52.3% | 54.1 | 77.2% | 62.7 | 111% | 71.5% | 73.8 | 74.9% | 96.6% | 86.8% | –
CNS(=O)(=O)Oc1ccc(-c2ccc3occc3c2)cc1 | 93.8% | 102 | 104% | 91.8% | 84% | 93.3 | 99.1% | 111% | 109 | 89.1% | 116 | 100% | 122% | 102 | 92.9% | 98.1% | 107% | 113%
CN(C)CCCN1c2ccccc2CCc2ccc(Cl)cc21 | 85.7% | – | 79.4% | – | – | 72.4 | 71.3% | -11.9% (active) | 87.1 | – | 36.7 | 15.8% | 28.3% | 59.4 | 75.6% | 83.5% | -11.9% (active) | 7.07% (active)
CN(C)c1nc(N)c2nccnc2n1 | 105% | 111 | 108% | 101% | – | 99.6 | 109% | 100% | 108 | 128% | – | 108% | 115% | 101 | 84.4% | 105% | 111% | 117%
